Records with an inconclusive call do not appear. Activity calls are given as the source filed them. The calls were made as follows: active = hit-call score of the fitted dose curve at least 0.9, where 1 is the maximum; inconclusive = response in the unintended direction; inactive = score below 0.9.
Target: human Protein Tyrosine Phosphatase Non-receptor Type 9 (PTPN9), PTPN9 (gene 5780) (UniProt P43378)
Experiment: NVS_ENZ_hPTPN9: NovaScreen (NVS) Enzymatic Assay for human Protein Tyrosine Phosphatase Non-receptor Type 9 (PTPN9) (AID 2283209)
Method: NVS_ENZ_hPTPN9 is a biochemical, single-readout assay that uses extracted gene-proteins from SF9 in a cell-free assay. Measurements were taken 1.33 hours after chemical dosing in a 384-well plate.NVS_ENZ_hPTPN9 is one of one assay component(s) measured or calculated from the NVS_ENZ_hPTPN9 assay. It is designed to make measurements of enzyme activity, a form of enzyme reporter, as detected with fluorescence intensity signals by Fluorescence and electrophoretic mobility shift technology.Data from the assay component NVS_ENZ_hPTPN9 was analyzed into 1 assay endpoint. This assay endpoint, NVS_ENZ_hPTPN9, was analyzed in the positive analysis fitting direction relative to DMSO as the negative control and baseline of activity. Using a type of enzyme reporter, loss-of-signal activity can be used to understand changes in the enzymatic activity as they relate to the gene PTPN9. Furthermore, this assay endpoint can be referred to as a primary readout, because this assay has produced multiple assay endpoints where this one serves a enzymatic activity function. To generalize the intended target to other relatable targets, this assay endpoint is annotated to the phosphatase intended target family, where the subfamily is non-receptor tyrosine phosphatase.
Binding assays used specific radioligands (tritiated, iodinated) with non-radioactive competitive displacement ligands in agonist or antagonist protocols (as indicated) and various reference compounds and inhibitors to titrate specific binding to receptors and transporters. Most enzyme assays (CYPs, kinases, phosphatases, proteases, HDACs) used recombinant protein and specific substrates (fluorescence mostly, some colorimetric and radioactive) and inhibitors, followed by a biochemical separation of substrate and product. All assays for the biochemical HTS were initially run in duplicate at a single concentration (10 uM for CYP450 assays and 25 uM for all others). Assay-chemical combinations meeting a pre-defined threshold (e.g., 30% inhibition and other criteria defined below) were then run in singleton concentration-response format with maximum concentration of 20 uM for CYPs and 50 uM for all others. Each assay was run with positive and negative controls, and concurrent controls on every plate. The follow-up (secondary) screen tested active chemical-pairs in concentration series, as well as a few additional assays not tested in the primary screen, some selected negative inactives, and several cases re-run in the concentration series for confirmatory purposes.

human Protein Tyrosine Phosphatase Non-receptor Type 9 (PTPN9), PTPN9 (gene 5780), sequence (P43378 whole entry, looked up): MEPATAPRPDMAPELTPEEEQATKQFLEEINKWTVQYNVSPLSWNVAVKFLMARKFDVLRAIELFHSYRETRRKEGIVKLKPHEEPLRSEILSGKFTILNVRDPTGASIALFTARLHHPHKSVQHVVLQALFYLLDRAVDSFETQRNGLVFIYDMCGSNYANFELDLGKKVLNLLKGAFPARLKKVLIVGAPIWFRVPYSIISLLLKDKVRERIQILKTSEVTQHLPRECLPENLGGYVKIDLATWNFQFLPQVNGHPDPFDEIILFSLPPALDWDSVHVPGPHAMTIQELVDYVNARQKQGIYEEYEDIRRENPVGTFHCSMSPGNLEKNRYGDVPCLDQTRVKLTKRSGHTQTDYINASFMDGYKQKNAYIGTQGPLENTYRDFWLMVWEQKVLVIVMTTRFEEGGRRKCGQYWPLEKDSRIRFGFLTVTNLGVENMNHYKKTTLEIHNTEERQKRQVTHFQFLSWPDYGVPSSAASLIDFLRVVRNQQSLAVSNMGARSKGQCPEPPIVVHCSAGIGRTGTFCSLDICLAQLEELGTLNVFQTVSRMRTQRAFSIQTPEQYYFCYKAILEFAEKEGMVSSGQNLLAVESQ

| Compound | outcome |
| --- | --- |
| CN(C)c1ccc(Cc2ccc(N(C)C)cc2)cc1 | inactive |
| CCCCC(CC)COC(=O)c1ccc(C(=O)OCC(CC)CCCC)cc1 (stereo not given) | inactive |
| CC[C@H](C)C(=O)O[C@H]1C[C@@H](C)C=C2C=C[C@H](C)[C@H](CC[C@@H]3C[C@@H](O)CC(=O)O3)[C@H]21 | inactive |
| Cc1ccc(N)cc1O | inactive |
| O=c1n(CC2CO2)c(=O)n(CC2CO2)c(=O)n1CC1CO1 (stereo not given) | inactive |
| O=C1OC(=O)C2C3C=CC(C3)C12 (stereo not given) | inactive |
| CC(C)=CCC/C(C)=C/CO | inactive |
| CN(C)c1ccc(N=NS(=O)(=O)O)cc1 | inactive |
| O=C(O)c1cc(N=Nc2ccc(S(=O)(=O)Nc3ccccn3)cc2)ccc1O | inactive |
| O=C(O)c1cccc(Oc2ccccc2)c1 | inactive |
